Our source for the Potency and outcome values is PubChem BioAssay (Tox21).

Assay [1] is described as follows: qHTS assay to identify small molecule agonists of the vitamin D receptor (VDR) signaling pathway - cell viability counter screen (AID 743224). Note: nearly all actives have a fitted effect of over 50% in size. Note: potency is the fitted concentration of half-maximal effect. In short, it runs like this: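 Counter screen run in the same wells as the VDR-bla reporter assay: CellTiter-Glo luminescence, 30 min at room temperature, after 16 h compound treatment at 37C of cells pre-plated for 4 h.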
For orientation: In qHTS, concentration-response curves come from the screen itself.

Assay [2] is described as follows: qHTS assay to identify small molecule antagonists of the vitamin D receptor (VDR) signaling pathway - cell viability counter screen (AID 743225). Note: nearly all actives have a fitted effect of over 50% in size. Note: potency is the fitted concentration of half-maximal effect. In short, it runs like this:
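Cytotoxicity toward the VDR-bla HEK 293T line was scored by ATP-based CellTiter-Glo luminescence, read in the wells already used for the beta-lactamase readout after 16 h compound treatment under 3 nM 1-alpha,25-dihydroxyvitamin D3 stimulation.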

The nature of assay [3]: qHTS assay to identify small molecule agonists of the NFkB signaling pathway (AID 1159509; active = well fitted curve in the direction sought with a large enough effect in the signal ratio in the repeat runs, not every such curve was filed as active; the % refers to the signal ratio; note: series mostly up to about 61 µM). In short, it runs like this:
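Pathway activation was measured in ME-180 cells stably expressing beta-lactamase under NF-kB response element control. Substrate cleavage was read as the 460/530 nm emission shift after 5 hr compound incubation.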

Assay [4] is described as follows: qHTS assay to identify small molecule agonists of the NFkB signaling pathway - cell viability counter screen (AID 1159515; calls by dose curve; note: nearly all actives have a fitted effect of over 55% in size; note: potency is the fitted concentration of half-maximal effect). The method, boiled down:
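Read by CellTiter-Glo luminescence (30 min, room temperature) in the wells also used for the beta-lactamase FRET read. ME-180 NFkB-bla cells at 2,000 per well were plated overnight, then exposed to compound for 5 hr at 37 C.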

A short description of assay [5]: qHTS assay to identify small molecule agonists of the endoplasmic reticulum stress response signaling pathway - cell viability counter screen (AID 1159517; calls by dose curve;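 note: HeLa cells carrying an ER stress response element beta-lactamase reporter; series mostly up to about 61 µM; nearly all actives have a fitted effect of over 50% in size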). In short, it runs like this: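 Cpd-treated ESRE-bla HeLa (5 hr, 37 C) → LiveBLAzer 2 hr RT → CellTiter-Glo 30 min RT → luminescence.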
Assay [6] has as its target Nuclear receptor ROR-gamma (Homo sapiens) (UniProt P51449). Kind of assay: qHTS assay to identify small molecule antagonists of the retinoid-related orphan receptor gamma (ROR-gamma) signaling pathway (AID 1159521; note: nearly all actives have a fitted effect of over 50% in size; note: potency is the fitted concentration of half-maximal effect). The method, boiled down: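 Readout: ONE-Glo luciferase luminescence, 30 min at room temperature. System: Tet-on RORγ CHO, RORE-LUC. Sequence: compound 2 h, doxycycline 1 uM final, 16 h at 37 C.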

Assay [7] can be described thus: qHTS assay to identify small molecule agonists of the AP-1 signaling pathway - cell viability counter screen (AID 1159525; calls by dose curve; note: nearly all actives have a fitted effect of over 55% in size; note: potency is the fitted concentration of half-maximal effect). The method, boiled down: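 Each titration point was normalised to DMSO and tetra n-octyl ammonium bromide controls. The read was Cell Titer Glo luminescence after 30 min at RT, following 5 h compound exposure of ME-180 AP-1-bla cells at 37 °C.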

Assay [8] in a line: qHTS assay to identify small molecule agonists of the AP-1 signaling pathway (AID 1159526; calls by dose curve).
Assay [9] is described as follows: qHTS assay to identify small molecule agonists of the RXR signaling pathway - cell viability counter screen (AID 1159529). Note: nearly all actives have a fitted effect of over 50% in size. Note: potency is the fitted concentration of half-maximal effect. In short, it runs like this: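 Tox21 10K compounds were tested for cytotoxicity against GeneBLAzer RXR-alpha HEK 293T cells grown in 2% charcoal-stripped FBS. Exposure lasted 16 hr at 37 C, 5% CO2; viability read by CellTiter-Glo luminescence.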

Assay [10] can be described thus: qHTS assay to identify small molecule antagonists of the retinoid acid receptor (RAR) signaling pathway - cell viability counter screen (AID 1159551). Note: nearly all actives have a fitted effect of over 35% in size. Note: potency is the fitted concentration of half-maximal effect. In short, it runs like this: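 Cytotoxicity counter screen: ATP content quantified by CellTiter-Glo luminescence in C3RL4 cells treated 6 hr at 37 C with compound and retinol (1 uM final). Cells plated at 1,000/well and cultured overnight before dosing.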

The nature of assay [11]: qHTS assay to identify small molecule agonists of the retinoic acid receptor (RAR) signaling pathway (AID 1159553). In short, it runs like this: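 Luminescence was measured 30 min after luciferase reagent addition at room temperature. Before that, C3RL4 reporter cells (1,000 per well, plated overnight) were treated with compound for 6 hr at 37 C and 5% CO2.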
The target in assay [12] is Retinoic acid receptor RXR-alpha (Homo sapiens) (UniProt P19793). Kind of assay: qHTS assay to identify small molecule agonists of the RXR signaling pathway (AID 1159527; calls by dose curve; note: nearly all actives have a fitted effect of over 35% in size). The method, boiled down: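 Reporter activation is measured as beta-lactamase activity via FRET substrate cleavage (emission 460/530 nm) in HEK 293T cells expressing an RXR-alpha-driven bla construct, following 16 hr compound exposure at 37 C.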
Retinoic acid receptor RXR-alpha (Homo sapiens), sequence (P19793 whole entry, looked up): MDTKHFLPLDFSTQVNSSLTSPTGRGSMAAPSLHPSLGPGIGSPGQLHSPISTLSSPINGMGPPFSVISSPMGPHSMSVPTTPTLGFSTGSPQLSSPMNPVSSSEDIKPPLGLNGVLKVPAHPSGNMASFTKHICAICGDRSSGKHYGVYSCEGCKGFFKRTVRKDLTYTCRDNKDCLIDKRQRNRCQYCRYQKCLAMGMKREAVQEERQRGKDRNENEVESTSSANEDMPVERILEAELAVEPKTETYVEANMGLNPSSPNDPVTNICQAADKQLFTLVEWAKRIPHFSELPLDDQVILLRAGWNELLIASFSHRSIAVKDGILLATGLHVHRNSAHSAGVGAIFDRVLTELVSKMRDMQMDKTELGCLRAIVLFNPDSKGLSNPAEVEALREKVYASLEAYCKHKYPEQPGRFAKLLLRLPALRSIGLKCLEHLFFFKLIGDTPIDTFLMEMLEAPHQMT

Assay [13] can be described thus: qHTS assay to identify small molecule antagonists of the retinoic acid receptor (RAR) signaling pathway (AID 1159552; note: nearly all actives have a fitted effect of over 50% in size; note: potency is the fitted concentration of half-maximal effect). The method, boiled down: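 Overnight-plated C3RL4 reporter cells get compound, then retinol to 1 uM final; plates sit 6 hr at 37 C, 5% CO2. A luciferase reagent is added and light output recorded after 30 min at room temperature.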
The nature of assay [14]: qHTS assay to identify small molecule antagonists of the retinoid-related orphan receptor gamma (ROR-gamma) signaling pathway - cell viability counter screen (AID 1159520). Note: nearly all actives have a fitted effect of over 50% in size. Note: potency is the fitted concentration of half-maximal effect. The method, boiled down:
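Tet-on ROR gamma CHO cells (1,000/well) were plated 4 hr, given compounds in DMSO for 2 hr at 37 C, then induced with 1 uM final doxycycline for 16 hr. Viability was read as ATP by CellTiter-Glo luminescence after 30 min.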

Several values for one entry are separate records, joined by “and”; a condition that tells them apart may be missing. Identical values can stand only once. Inconclusive results are not listed. Some compounds were tested as several samples or in several runs, with calls that do not always agree. Activity calls are given as the source filed them. Unless noted, calls come from the whole dose curve; as a rule, active = well fitted curve in the direction sought with a large enough effect in the repeat runs; inconclusive = weak or mixed curves; inactive = no such curve, though single readings can be large; an effect the other way counts as inactive or inconclusive.

Regarding `C(=NC1CCCCC1)=NC1CCCCC1`, the Potency entry in assay [1] is “inactive and 24.5 µM (active)”. Moreover, the Potency entry in assay [2], in assay [4], in assay [5], in assay [6], in assay [7] and in assay [9] was “inactive” each time. The Potency entry in assay [10] and in assay [11] was “inactive” each time. The outcome in assay [3] and in assay [8] was inactive.
On to `COC(=O)C(Br)CBr` (stereo not given), for which the Potency result in assay [1], in assay [2], in assay [4], in assay [5], in [6] and in assay [7] was “inactive” in each case. Besides, the Potency entry in [12], in assay [9], in assay [10], in assay [13] and in assay [11] was “inactive” each time. The outcome in assay [3] and in [8] was inactive.
Turning to `O=C(O)c1ccccc1C(=O)Nc1cccc2ccccc12`, the Potency result in [1], in assay [2], in [4], in assay [5], in assay [14] and in assay [6] was “inactive” in each case. Also, the Potency result in [7], in assay [12], in [9], in assay [10], in assay [13] and in assay [11] was “inactive” in each case. In assay [3], the compound was called inactive.
Regarding `CCOC(=O)C(Cl)C(C)=O` (stereo not given), the Potency entry in [1], in assay [4], in assay [14], in assay [6], in [7] and in assay [12] was “inactive” each time. Moreover, the Potency result in assay [9], in [10], in assay [13] and in [11] was “inactive” in each case. Also, the compound was called inactive in assay [3] and in [8].
As to `IC(I)=C(I)I`, the Potency in assay [1] was 11 µM (active); in [2], 17.4 µM (active); in assay [4], 54.9 µM (active); in assay [14] it was 3.86 µM (active); in [6] it was 2.73 µM (active); in assay [7], 24.5 µM (active). Besides, the values for the Potency in assay [9], in assay [10] and in assay [13] were 12.3 µM (active), 30.6 µM (active) and 2.73 µM (active), respectively. The outcome in assay [3] was inactive.
Turning to `CC(C)(Cl)[N+](=O)[O-]`, the Potency entry in assay [1], in assay [2], in assay [4], in assay [14], in [6] and in [7] was “inactive” each time. Besides, the Potency entry in [12], in assay [9], in assay [10], in assay [13] and in [11] was “inactive” in each case. In addition, the call in assay [3] and in assay [8] was inactive.
For `CC1(C)[C@H](C=C(Cl)Cl)[C@@H]1C(=O)O[C@@H](C#N)c1cccc(Oc2ccccc2)c1`, the Potency entry in assay [1], in assay [4], in assay [5], in assay [14], in assay [7] and in assay [12] was “inactive” in each case. The Potency result in assay [10], in [13] and in [11] was “inactive” in each case. Besides, in assay [3], the outcome was inactive. In [6], the Potency was 54.5 µM (active).
Take `CCCCN(N=O)C(=N)N[N+](=O)[O-]`: the Potency entry in [1], in assay [2], in assay [4], in [5], in assay [6] and in assay [7] was “inactive” each time. The Potency entry in [12], in [10] and in [11] was “inactive” throughout. The outcome in assay [3] was inactive.
Consider `O=C1NCN(c2ccccc2)C12CCN(CCCOc1ccc(F)cc1)CC2`, for which the Potency result in assay [2], in assay [4], in assay [5], in [14], in assay [7] and in assay [9] was “inactive” each time. In assay [10], the Potency entry was “inactive”. Further, in assay [3], the compound was called inactive. The Potency in assay [6] is 23.7 µM (active).
For the compound `CCOC(=O)[C@]1(c2ccccc2)Oc2ccccc2[C@@H]1N`, the compound was classed as inactive in assay [3]. Besides, the Potency entry in [4], in [5], in [6], in assay [7], in assay [9] and in assay [10] was “inactive” in each case. Also, the Potency entry in assay [13] and in assay [11] was “inactive” in each case.
For `II`, the Potency result in assay [1], in [2], in assay [4], in assay [5] and in [11] was “inactive” each time. Besides, the compound was classed as inactive in assay [3]. Moreover, the Potency in assay [14] was 30.6 µM (active); in [9] it was 6.92 µM (active); in assay [13], 68.6 µM (active).
